Laboratory results taken from PubChem BioAssay.
Active and inactive are the calls of the source. Unless noted, the rule behind the calls is not given here.

What was measured:
[1] = tested on: Wnt5a (protein binding on small-molecule microarray); assay: Wnt5a binders on small-molecule microarray, primary screen, biophysical, 635/667 nm fluorescence (AID 1142); details: 635 nm fluorescence, higher = more signal;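 note: fluorescence read at 667 nm with signal to noise per printed feature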
[2] = cell viability in Huh7 cells, primary screen, cytotoxicity control for HCV replication inhibitor project, CellTiter-Glo luminescence, basal, 48 h (AID 1143); details: Huh7 HCV replicon, higher = more signal, called active from +8 up or from −8 down;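 note: Huh7 hepatoma cells carrying a hepatitis C replication reporter with no stimulus; test concentration not given here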
[3] = P. aeruginosa biofilm formation inhibitors, primary screen, PAO1 strain, BacTiter-Glo luminescence, LB-PBS (AID 1144); details: 12 h, higher = more signal
[4] = CREB reporter modulators without forskolin, primary screen, cell-based, PC12, CRE-LacZ reporter, unstimulated (AID 1145); details: no forskolin, luminescence, 4.5 h, higher = more signal, called active from +8 up or from −8 down
[5] = CREB reporter modulators under forskolin, primary screen, cell-based, PC12, CRE-LacZ reporter, forskolin-stimulated (AID 1146); details: luminescence, 4.5 h, higher = more signal, called active from +8 up or from −8 down;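 note: PC12 cells with 6xCRE LacZ reporter stimulated by forskolin 10 µM; beta-galactosidase reporter signal reflecting CREB driven transcription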
[6] = biological target: Streptavidin (Streptomyces avidinii) (UniProt P22629); assay: streptavidin binders on small-molecule microarray, primary screen, artefact control for SMM compound annotation, biophysical, 635/667 nm fluorescence (AID 1147); details: streptavidin binding, higher = more signal;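 note: signal reflects streptavidin binding to arrayed compounds as a control protein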
Streptavidin (Streptomyces avidinii), sequence (P22629 whole entry, looked up): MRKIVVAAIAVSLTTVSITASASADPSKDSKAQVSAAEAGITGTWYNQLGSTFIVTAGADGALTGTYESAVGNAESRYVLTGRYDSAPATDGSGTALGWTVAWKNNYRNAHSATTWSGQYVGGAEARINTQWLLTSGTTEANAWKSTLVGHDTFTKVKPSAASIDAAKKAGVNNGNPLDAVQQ

[7] = small-molecule binders of probe aInhba, primary screen, biochemical, small-molecule microarray, 635/667 nm fluorescence (AID 1148); details: higher = more signal;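 note: score merges 667nm spot fluorescence with signal-to-noise for antibody binding to printed compounds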
[8] = biological target: Torsin-1A (Homo sapiens) (UniProt O14656); assay: torsin A binders from cell lysate, primary screen, small-molecule microarray, wild-type, 635/667 nm (AID 1149); details: COS7 hTOR1A-WT lysate, 635 nm fluorescence, higher = more signal
Torsin-1A (Homo sapiens), sequence (O14656 whole entry, looked up): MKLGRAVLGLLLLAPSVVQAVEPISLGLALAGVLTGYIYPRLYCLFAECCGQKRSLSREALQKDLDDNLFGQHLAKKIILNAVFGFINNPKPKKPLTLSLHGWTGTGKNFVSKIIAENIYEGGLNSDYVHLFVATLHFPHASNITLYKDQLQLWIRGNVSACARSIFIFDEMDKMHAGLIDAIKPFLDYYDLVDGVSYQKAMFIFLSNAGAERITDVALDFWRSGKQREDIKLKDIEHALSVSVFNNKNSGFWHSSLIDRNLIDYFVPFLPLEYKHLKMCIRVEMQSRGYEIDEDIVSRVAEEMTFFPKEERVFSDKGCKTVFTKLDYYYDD

[9] = biological target: Torsin-1A (Homo sapiens) (UniProt O14656); assay: small-molecule binders of mutant TOR1A in lysate, primary screen, cell lysate, small-molecule microarray, COS7 lysate, 635/667 nm fluorescence (AID 1150); details: COS7 hTOR1A mutant lysate, 635 nm fluorescence, higher = more signal;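 note: score pools 667 nm emission and signal to noise measuring lysate protein binding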
[10] = tested on: Sonic hedgehog protein (Shh); assay: small-molecule binders of Shh protein, primary screen, biochemical, small-molecule microarray, 635/667 nm fluorescence (AID 1151); details: small-molecule microarray binding, 635 nm fluorescence; higher = more signal;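 note: Shh protein binding to compounds spotted on small-molecule microarray slides; score combines spot fluorescence intensity with signal-to-noise across triplicate slides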

Row | Structure (SMILES) | composite z-score [1] | z-score [2] | z-score [3] | z-score [4] | z-score [5] | composite z-score [6] | composite z-score [7] | composite z-score [8] | composite z-score [9] | composite z-score [10]
1 | COCCOC(=O)N1C(=O)[C@@]2(c3cc(C#CC4=CCCCC4)ccc31)[C@H](C(=O)N1CCCCCCC1)[C@H]1C(=O)O[C@H](c3ccccc3)[C@H](c3ccccc3)N1[C@@H]2c1ccccc1OCCO | 0.393 | -5.21 (inactive) | -1.33 (inactive) | -1.7 (inactive) | -1.11 (inactive) | 1.04 | 0.806 | 0.801 | 0.824 | 1.62
2 | C=CCNC(=O)[C@@H]1[C@H]2C(=O)O[C@H](c3ccccc3)[C@H](c3ccccc3)N2[C@H](c2ccc(O)cc2)[C@@]12C(=O)Nc1ccc(C#CC3=CCCCC3)cc12 | 0.779 | -4.01 (inactive) | -0.909 (inactive) | 0.119 (inactive) | -0.679 (inactive) | 1.72 | 1.05 | 0.857 | 0.975 | 2.03
3 | C=CCOC(=O)[C@@H]1[C@H]2C(=O)O[C@H](c3ccccc3)[C@H](c3ccccc3)N2[C@H](c2ccc(OCCOC(=O)[C@H]3C[C@H]4C(=O)N[C@@H](CCCCN(C)C)C(=O)N4[C@H]3c3cccc(OCCO)c3)cc2)[C@@]12C(=O)Nc1ccccc12 | -0.234 | 0.132 (inactive) | -0.306 (inactive) | -0.394 (inactive) | -0.647 (inactive) | 1.61 | -0.141 | 1.2 | 0.824 | 0.769
4 | C=CCNC(=O)[C@@H]1[C@H]2C(=O)O[C@H](c3ccccc3)[C@H](c3ccccc3)N2[C@H](c2ccc(O)cc2)[C@@]12C(=O)N(C(=O)OCCOC)c1ccc(C#CCC(C(=O)OC)C(=O)OC)cc12 | 0.259 | -3.02 (inactive) | 0.132 (inactive) | -0.438 (inactive) | 0.416 (inactive) | 0.0198 | 0.0074 | 0.586 | 1.3 | 1.37
5 | C=CCC(OC(C)=O)[C@@H]1[C@@H](N(Cc2ccc(-c3ccccc3)cc2)C(=O)Cc2ccc(OC)cc2)c2cc(OCCCO)ccc2N1C(=O)c1ccc2ccccc2c1 (stereo not given in full) | -0.0966 | -1.35 (inactive) | 0.832 (inactive) | 1.37 (inactive) | 0.385 (inactive) | 1.14 | -0.153 | -0.137 | -0.451 | 0.234
6 | CCCCCCCCCCC(O)C1C=CC2C(=O)N(C)C(=O)C2N1Nc1ccccc1 (stereo not given) | -0.56 | -0.776 (inactive) | 0.178 (inactive) | 0.819 (inactive) | 0.848 (inactive) | -0.925 | -0.474 | -0.0378 | 0.213 | -1.5
7 | O=C1NC(=O)C2C1C=CC(C(O)C(c1ccccc1)c1ccccc1)N2Nc1ccccn1 (stereo not given) | 0.367 | 0.604 (inactive) | -0.725 (inactive) | -0.898 (inactive) | -0.804 (inactive) | -0.0787 | 0.096 | 0.675 | 1.06 | 0.676
8 | Cc1ccc(S(=O)(=O)N2[C@@H](c3ccccc3)C(C(=O)O)=CC[C@H]2c2ccc(F)cc2)cc1 | 0.148 | -1.85 (inactive) | -0.8 (inactive) | -0.676 (inactive) | 0.398 (inactive) | 1.4 | 0.0403 | 1.33 | 1.64 | 0.193
9 | COC(=O)c1c2oc(c1C(=O)OC)C(=O)N[C@H](Cc1ccccc1)Cn1cc(nn1)C1(CCCCC1)NC(=O)N[C@H](CO)CC2 | 0.075 | 0.0261 (inactive) | -0.72 (inactive) | 8.64 (active) | 0.334 (inactive) | -0.626 | 0.161 | 0.3 | 0.29 | 1.52
10 | Cc1ccc(S[C@]2(C(=O)NC3CC3)CC(=O)N(C3Cc4ccccc4C3)[C@@H]2c2ccc(CO)cc2I)cc1 | -0.547 | -2.23 (inactive) | 0.714 (inactive) | 0.919 (inactive) | 2.86 (inactive) | -0.441 | 0.0051 | 0.909 | 0.701 | 0.209
11 | C#CCN(C(=O)OC(C)(C)C)[C@H](CO)c1ccccc1 | -0.1 | -1.66 (inactive) | -0.141 (inactive) | 0.0329 (inactive) | -0.653 (inactive) | -0.314 | -0.128 | 0.435 | 0.411 | 0.0466
12 | CC1C2C(CCCO)=CC(C3C(=O)N(C)C(=O)C23)N1Cc1cccc(OC(F)(F)F)c1 (stereo not given) | 0.164 | -0.293 (inactive) | 0.403 (inactive) | -0.0142 (inactive) | -0.733 (inactive) | 2.22 | 0.143 | 0.76 | 1.47 | 0.113
13 | C=C(C(=O)CC[C@@H](OC(=O)c1ccccc1-c1ccccc1C(=O)O)c1ccc(CO)o1)C(C)C | 0.389 | -0.115 (inactive) | -0.306 (inactive) | 1.47 (inactive) | 1.73 (inactive) | -0.539 | 0.0051 | 1.28 | 0.317 | 1.65
14 | CC(C)(C)OC(=O)CC[C@]1(C(=O)N2CCOCC2)COC(c2ccc(OCCCO)cc2)=N1 | -0.278 | -0.107 (inactive) | -0.367 (inactive) | 1.34 (inactive) | -0.841 (inactive) | -0.0376 | 0.171 | 0.701 | 1.48 | -0.447
15 | O=C(NCCN1CCOCC1)[C@@H]1c2ccccc2C(=O)N(CC23CC4CC(CC(C4)C2)C3)[C@H]1c1ccc(CO)cc1 | 0.617 | -2.69 (inactive) | -0.634 (inactive) | 0.441 (inactive) | -0.0639 (inactive) | 1.12 | 0.0542 | 0.51 | 1.47 | 0.506
16 | C=CCN1C(=O)[C@]2(O[C@H](CCO)[C@@H]([Si](C)(C)c3ccc(OC)cc3)[C@@H]2C)c2cc(N3C(=O)c4ccccc4Oc4ccccc43)ccc21 | 0.169 | -7.94 (inactive) | -0.323 (inactive) | 22.6 (active) | -3.24 (inactive) | 0.763 | -0.045 | 0.493 | 0.418 | 0.804
17 | C=C[C@H](OC)[C@@H](O)c1ccc(OC)c(O)c1 | -0.444 | 0.97 (inactive) | -1.34 (inactive) | 0.222 (inactive) | -0.904 (inactive) | -1.56 | -0.29 | -0.874 | -0.695 | -0.734
18 | O=C1NC(=O)C2C1C=CC(C(O)C1CCCCC1)N2Nc1ccccn1 (stereo not given) | 0.0408 | 1.06 (inactive) | -1.42 (inactive) | 0.433 (inactive) | 1.29 (inactive) | -0.15 | -0.0762 | 0.254 | 0.852 | 0.278
19 | C=CCNC(=O)[C@@H]1[C@H]2C(=O)O[C@H](c3ccccc3)[C@H](c3ccccc3)N2[C@H](c2ccc(OCCO)cc2)[C@@]12C(=O)Nc1ccc(C#CC3=CCCCC3)cc12 | 0.257 | -4.25 (inactive) | -0.188 (inactive) | 0.299 (inactive) | -0.0321 (inactive) | 1.06 | 0.0502 | 0.707 | 0.531 | 1.66
20 | CCOC(=O)C1=CCC(c2cccn2C(=O)OC(C)(C)C)N(S(=O)(=O)c2ccc(C)cc2)C1 (stereo not given) | 0.0845 | -4.35 (inactive) | 0.0401 (inactive) | 0.136 (inactive) | 19.4 (active) | 1.99 | 0.18 | 0.0444 | 0.461 | 0.157
21 | COC(=O)[C@@]1(Cc2ccccc2)[C@H]2c3cc(C(=O)N(C)C)n(CCF)c3C[C@H]2CN1C(=O)c1ccccc1 | 0.633 | -0.717 (inactive) | -0.247 (inactive) | 0.387 (inactive) | 0.218 (inactive) | 1.74 | 0.333 | -0.0224 | 1.16 | -0.187
22 | C=CCOC(=O)[C@H]1[C@@H]2C(=O)O[C@@H](c3ccccc3)[C@@H](c3ccccc3)N2[C@@H](c2ccc(OCCOC(=O)[C@@H]3C[C@@H]4C(=O)N[C@@H](Cc5ccccc5)C(=O)N4[C@@H]3c3ccc(O)cc3)cc2)[C@]12C(=O)Nc1ccc(I)cc12 | 0.305 | -0.268 (inactive) | 0.0872 (inactive) | 0.81 (inactive) | 0.695 (inactive) | 0.387 | 0.124 | -0.305 | 0.237 | 1.93
23 | Cc1c(NC(=O)/C(C#N)=C/C=C/c2ccc([N+](=O)[O-])cc2)c(=O)n(-c2ccccc2)n1C | 0.388 | -0.997 (inactive) | 1.12 (inactive) | 0.829 (inactive) | 0.732 (inactive) | 1.32 | 0.0301 | 0.321 | 0.468 | 0.569
24 | O=C(O)C1=CC[C@H]2C(=O)N(c3ccccc3)C(=O)[C@@H]12 | 0.144 | 0.704 (inactive) | 0.317 (inactive) | 0.173 (inactive) | 0.676 (inactive) | 1.22 | 0.0448 | 1 | 0.448 | -0.323
25 | C=CCOC(=O)[C@@H]1[C@H]2C(=O)O[C@H](c3ccccc3)[C@H](c3ccccc3)N2[C@H](c2ccc(OCCOC(=O)[C@@H]3C[C@@H]4C(=O)N[C@@H](CC(C)C)C(=O)N4[C@@H]3c3ccc(O)cc3)cc2)[C@@]12C(=O)Nc1ccc(I)cc12 | 0.601 | -0.259 (inactive) | -0.282 (inactive) | -0.655 (inactive) | -1.23 (inactive) | 0.834 | 1.27 | 0.271 | 0.506 | 2.2
26 | O=C1O[C@H](c2ccccc2)[C@H](c2ccccc2)N2[C@H]1[C@@H](C(=O)Nc1nc3ccccc3s1)[C@]1(C(=O)Nc3ccccc31)[C@H]2c1ccccc1OCCO | -0.023 | -4.68 (inactive) | -0.804 (inactive) | 0.272 (inactive) | 0.519 (inactive) | 1.25 | 0.161 | 0.869 | 1.11 | 0.465
27 | COc1cccc(C)c1NC(=O)O[C@H]1[C@H](OC(=O)Nc2ccccc2-c2ccccc2)[C@@H](OC(=O)Nc2ccccc2-c2ccccc2)[C@@H](OC)O[C@@H]1CO | 0.933 | -5.6 (inactive) | -0.325 (inactive) | 1.13 (inactive) | -1.05 (inactive) | 1 | 0.179 | 0.631 | 1.23 | 0.457
28 | COc1ccc([Si](C)(C)[C@H]2[C@H](CC(=O)N3CCC[C@H]3CO)O[C@@]3(C(=O)N(C)c4c(Br)cc(C)cc43)[C@@H]2C)cc1 | 1.55 | -1.11 (inactive) | -0.518 (inactive) | 0.758 (inactive) | 1.09 (inactive) | 3.28 | 0.462 | 2.05 | 1.5 | 1.6
